Source: PubChem BioAssay (NCATS)
Inconclusive results are not listed. Where a call stands in place of a potency, no number is given. The source made the active and inactive calls. Calls follow the shape of the dose curve; as a rule, active = well fitted inhibition curve with a large enough effect; inconclusive = small, poorly fitted or top-dose-only effect; inactive = flat fitted curve, though single readings scatter.

Test system: Zika virus NS2B-NS3 protease
Assay: Primary screen GU AMC qHTS for Zika virus inhibitors (AID 1347154); also: nearly all actives have a fitted effect of over 70% in size
Method in brief: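 Unlinked Zika NS2B hydrophilic domain/NS3 protease domain noncovalent complex (25 nM final) in 10 mM Tris-HCl pH 8.0, 0.01% Tween 20, with AMC peptide substrate. Fluorescence (ex 340, em 450 nm) change over 15 min, room temperature; percent inhibition fitted to 4-parameter Hill equation.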

SMILES	Potency
O=C1CC[C@@H](C(=O)O)N1	inactive
Cc1c(C)c2c(c(C)c1OC(=O)c1cccnc1)CC[C@@](C)(CCC[C@H](C)CCC[C@H](C)CCCC(C)C)O2	inactive
C[C@]1(Cn2ccnn2)[C@H](C(=O)O)N2C(=O)C[C@H]2S1(=O)=O	inactive
O=C1C(c2[nH]c3ccccc3c2O)=Nc2ccccc21	inactive
COC(=O)c1cccnc1	inactive
OCc1ccc(Cl)cc1Cl	inactive
C[N+]1(C)CCCC(OC(=O)C(O)(c2ccccc2)c2ccccc2)C1 (stereo unspecified)	inactive
CC1(c2ccccc2)OC(C(=O)O)=CC1=O (stereo unspecified)	inactive
CN1CCN(C(=O)C2CCCCC2)CC1	inactive
Cc1ccc(S(=O)(=O)NC(=O)NC2CCCCCCC2)cc1	inactive
CN1C(C)(C)CCCC1(C)C	inactive
CC(=O)OCC(COC(C)=O)OC(C)=O	inactive
O=C(O)c1ccc(OCCCOc2ccc(C(=O)O)cc2)cc1	inactive
CCOC(=O)[C@H](CCc1ccccc1)N[C@@H](C)C(=O)N1Cc2cc(OC)c(OC)cc2C[C@H]1C(=O)O	inactive
CN1CC(=O)NC1=N	inactive
CCOC(=O)OC(C)OC(=O)[C@@H]1N2C(=O)[C@@H](NC(=O)[C@H](N)c3ccccc3)[C@H]2SC1(C)C (stereo partly specified)	inactive
COc1ccc(C(=O)NCc2ccc(OCCN(C)C)cc2)cc1OC	inactive
NS(=O)(=O)c1cc(C2(O)NC(=O)c3ccccc32)ccc1Cl (stereo unspecified)	inactive
CC(N)CCCC(C)(C)O (stereo unspecified)	inactive
CC(C)CCOC(=O)c1ccc(N(C)C)cc1	inactive
Cc1ccc(S(=O)(=O)NC(=O)NC2CCCCC2)cc1	inactive
